Source: PubChem BioAssay AID504326 (The Scripps Research Institute Molecular Screening Center, 2011)
The whole screen tested about 340,000 compounds, of which about 990 (0.29%) were called active. Many of the other results were omitted from the sample, so actives are more common in it than they were. A number with no mark means an inactive call. Rule as the data show it: active = activation above about 18%; inactive = the rest.

Molecular target: Mu-type opioid receptor (Homo sapiens) + Delta-type opioid receptor (Homo sapiens) (UniProt P35372+P41143)
Sequence (P35372 whole entry, looked up): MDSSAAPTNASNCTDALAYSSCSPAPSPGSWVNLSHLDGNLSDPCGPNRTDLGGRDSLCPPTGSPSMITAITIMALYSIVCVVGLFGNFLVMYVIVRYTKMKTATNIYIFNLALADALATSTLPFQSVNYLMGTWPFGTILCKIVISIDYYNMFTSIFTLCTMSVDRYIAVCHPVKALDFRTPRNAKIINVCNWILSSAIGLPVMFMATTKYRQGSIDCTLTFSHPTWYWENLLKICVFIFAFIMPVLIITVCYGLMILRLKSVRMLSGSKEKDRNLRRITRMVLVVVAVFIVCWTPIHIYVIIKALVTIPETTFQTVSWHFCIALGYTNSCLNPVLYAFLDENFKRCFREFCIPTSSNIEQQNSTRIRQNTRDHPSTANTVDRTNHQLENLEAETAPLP
Sequence (P41143 whole entry, looked up): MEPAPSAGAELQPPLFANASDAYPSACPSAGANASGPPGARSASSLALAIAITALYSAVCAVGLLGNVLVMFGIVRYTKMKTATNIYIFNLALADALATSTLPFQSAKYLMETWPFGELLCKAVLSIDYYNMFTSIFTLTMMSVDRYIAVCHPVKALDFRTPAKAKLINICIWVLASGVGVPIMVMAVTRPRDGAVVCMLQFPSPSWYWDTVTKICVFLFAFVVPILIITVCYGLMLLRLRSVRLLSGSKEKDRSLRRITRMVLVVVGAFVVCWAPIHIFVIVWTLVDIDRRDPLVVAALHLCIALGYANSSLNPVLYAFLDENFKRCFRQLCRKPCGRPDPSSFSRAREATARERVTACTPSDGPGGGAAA
Test: inducers of mu-delta opioid receptor heterodimers – cell-based, luminescence, primary screen (AID 504326);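 also: 0% = vehicle-treated cells and 100% = reference agonist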
Conditions: cells, OPRM1-OPRD1 heterodimerization, at 9.3 µM, stronger effect = higher value

Structure (SMILES) | activation
CN(C)CCNC(=O)Cc1ccc([N+](=O)[O-])cc1 | -3.71%
CNC(=O)c1[nH]cnc1C(=O)N[C@@H](CC(C)C)C(=O)OC(C)(C)C | 0.92%
CCOC(=O)C1=C(O)/C(=C/c2ccc(OCC(=O)Nc3ccc(C)cc3)cc2)N=C1C | 40.8% (active)
Cc1ccc(CN2C(=O)N/C(=C/c3cc(C)n(-c4ccccn4)c3C)C2=O)cc1 | -1.23%
CCCCN(C(=O)COc1ccc(NC(C)=O)cc1)C1CCS(=O)(=O)C1 (stereo unspecified) | -1.71%
O=C1CC[C@H](O)CCN1[C@H](CSc1ccc(Br)cc1)Cc1ccccc1 | -1.02%
COc1ccc(SC[C@H](Cc2ccccc2)N2CCN(CCc3ccccc3)CCC2=O)cc1 | 26.4% (active)
COc1ccc(-n2nnnc2-c2nc3ccccc3s2)cc1 | 20.4% (active)
COc1ccc(CNC(=O)c2cc(C(=O)C3CC3)c[nH]2)cc1 | -1.28%
CCCCNC(=O)CSc1nc2n[nH]c(C)c2c(=N)n1-c1cccc(Cl)c1C | 0.12%
CCOc1ccc(-c2c(C)n([O-])c3c([n+]2=O)CCCC3)cc1 | -0.63%
Cc1ccc(OCC(=O)Nc2ccc(N3CCN(C(=O)c4ccco4)CC3)cc2)c(C)c1 | 2.18%
Cc1c(NC(=O)C(C)OC(=O)c2c3c(nc4ccccc24)CCC(C)C3)c(=O)n(-c2ccccc2)n1C (stereo unspecified) | -2.46%
Cc1ccc(CNC(=O)[C@@H](NC(=O)Cc2ccccc2)C(C)C)cc1 | 2.39%
C=CCN(C(=O)c1cc(C)cc(C)c1)C1(C(=O)Nc2ccccc2)CCN(C(C)C)CC1 | 0.59%
CCN1CCC2(CC1)N=C(c1ccc(F)cc1)C(=S)N2C(=O)c1ccc(C)cc1 | 13.8%
CCSC1=C(C#N)C(=O)n2c1cc1c2CCCC1 | -1.61%
COc1ccc(CCNC(=O)C(Sc2ccccn2)c2ccccc2)cc1OC (stereo unspecified) | -2.64%
CN(CC(=O)Nc1ccc(Cl)cc1)C(=O)c1ccc(COc2ccccc2)cc1 | 22.2% (active)
COc1cc(/C=N/NC(=O)Cc2ccccc2)cc(OC)c1OC | -1.52%
COC(=O)c1ccc(C23CC4(C2)[C@H](CN(Cc2cccnc2)[C@@H]4c2ccccc2)C3c2ccc(Cl)nc2)cc1 (stereo partly specified) | 19.2% (active)

Structure (SMILES) | activation
CCN1C(=NCCc2cccnc2)N[C@@H](c2ccccc2)C(C(=O)OC)=C1C | 0.22%
CC1CCCN(CCOCCOc2ccccc2-c2ccccc2)C1 (stereo unspecified) | 18.4% (active)
CCCOc1ccc(C(=O)C(CCC(CNCC)C(=O)c2ccc(OCCC)cc2)CNCC)cc1 (stereo unspecified) | 11.1%
COc1cccc(-n2c(SCC(=O)NC3CCCCC3)nc3n[nH]c(C)c3c2=N)c1 | 0.14%
COC(=O)C1=C(O)/C(=C/c2ccc(OCC(=O)Nc3ccccc3)cc2)N=C1C | -3.18%
COc1ccc(N2C(=O)c3ccccc3NC2c2ccc(OC)c(CN3CCOCC3)c2)cc1 (stereo unspecified) | -3.57%
O=C(CSc1nc2ccccc2[nH]1)N/N=C/C=C\c1ccccc1[N+](=O)[O-] | -1.78%
CCc1ccc(C(CNc2nc(C(F)(F)F)nc3ccccc23)N(C)C)cc1 (stereo unspecified) | 81.6% (active)
CCn1c(SCC(=O)Nc2ccc(C)cc2)nc2nc3c(cc2c1=O)CCCC3 | -0.65%
CCNS(=O)(=O)c1ccc(NC(=O)Nc2cccc(OC)c2)cc1 | 62.3% (active)
COCCN(C(=O)CCC(=O)Nc1nccs1)C(C(=O)NCCC(C)C)c1ccc(F)cc1 (stereo unspecified) | -1.57%
CC(C)(C)c1nnc2sc(SCC(O)=C(C#N)c3nc4ccccc4[nH]3)nn2c1=O | -3.45%
Cc1cc(C)cc(C(=O)N(CCc2ccccc2)C2=CC3CCC(C2)N3C)c1 (stereo unspecified) | 104% (active)
COc1ccc(NC(=O)CN2C(=O)COc3ccc(S(=O)(=O)N4CCOCC4)cc32)c(OC)c1 | -1.21%
CC(=O)Nc1ccc(S(=O)(=O)N(C)c2ccc(OCC(=O)OCC(=O)N3CCCCC3)cc2)cc1 | -0.7%
O=C(c1cccc([N+](=O)[O-])c1)N1CCN(Cc2ccccc2)CC1 | -2.62%
C/C=C/C=C/C(=O)O | -2.37%
CN(C)C(CNC(=O)c1cc2ccccc2o1)c1ccccc1 (stereo unspecified) | 197% (active)
C#CC(CCN1CCCCC1)(OC)c1ccccc1 (stereo unspecified) | -1.1%
CCOC(=O)c1c(NC(=O)CNC2CCCc3ccccc32)sc(C(N)=O)c1C (stereo unspecified) | 9.2%
COc1cccc(CNc2nc(C(F)(F)F)nc3ccccc23)c1 | 5.18%

Structure (SMILES) | activation
Cc1ccc(OCCCC(=O)Nc2ccc(S(=O)(=O)Nc3cc(C)nc(C)n3)cc2)cc1 | 0.21%
CCOc1ccccc1-c1nc(CN2CCC(C(=O)N3CCOCC3)CC2)c(C)o1 | -0.49%
CCOc1cc(S(=O)(=O)NC2CC(C)(C)NC(C)(C)C2)ccc1F | -2.58%
CC(c1cccnc1)N(CCN(C)C)C(=O)Nc1ccc(Cl)c(Cl)c1 (stereo unspecified) | 35.5% (active)
O=C(/C=C/c1cnc2ccccc2n1)NC1CCCCCC1 | -1.86%
FC(F)(F)c1ccc2nnc(-c3c(Cl)cccc3Cl)n2c1 | -0.01%
O=C(NCCc1ccc2c(c1)OCCO2)c1cc2ccccc2o1 | -0.68%
N#C/C(=C(/O)COC(=O)COc1ccc(Cl)cc1)c1nc2ccccc2[nH]1 | 24.4% (active)
COCCN(CCOC)S(=O)(=O)c1ccc(/C(O)=C(\C#N)c2nc3ccccc3[nH]2)cc1 | -0.63%
COc1ccc2c(CC(=O)NNC(=O)c3ccccc3F)coc2c1 | -0.31%
COc1ccc(CSc2nnnn2-c2ccc(C(=O)O)cc2)cc1 | -1.43%
COc1cc(C(=O)OC(C)C(=O)NCC2CCCCC2)cc(NC(=O)c2ccco2)c1OC (stereo unspecified) | 26.7% (active)
Cc1ccc2cccc(O)c2[n+]1[O-] | 4.35%
O=S(=O)(c1ccc(Br)cc1)N1CCC(c2nc3ccccc3[nH]2)CC1 | 1.07%
COc1ccc(NC(=O)CCCN2C(=O)C(c3ccccc3)Oc3cccnc32)cc1 (stereo unspecified) | 2.07%
CSc1n[nH]c(=S)n1N | -1.24%
Cc1ccc(Nc2nc(Cl)c(C=O)s2)cc1 | 4.48%
COc1ccc(OC)c(CN2CCN(C(=O)CNC(=O)c3cc(C)cc(C)c3)CC2)c1 | -5.2%
O=C(NCc1ccccc1)c1onc(CSc2ccncc2)c1C(=O)NCc1ccccc1 | -1.19%
